Experiment [1] relates to PRMT1 (protein arginine N-methyltransferase 1). Kind of experiment: PRMT1 binders on small-molecule microarrays, primary screen, biochemical, small-molecule microarray, 635 nm fluorescence (AID 1088).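 Note: binding of Prmt1 protein to compounds spotted on small-molecule microarray slides.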 Particulars: small-molecule microarray binding, higher = more signal.
Experiment [2] can be described thus: yeast growth modulation, basal conditions, primary screen, YJM789 clinical isolate, OD600, 24 h (AID 1089).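 Note: growth of clinical yeast isolate S. cerevisiae YJM 789 seeded 1000 cells per well; test concentration not given here.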 The note with it: S. cerevisiae YJM789 growth, higher = more signal, called active from +8 up or from −8 down.
A short description of experiment [3]: fission yeast growth modulation, primary screen, strain 972, OD600, 24 h, no modulator (AID 1090).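 Note: basal condition with compound alone and no growth modifier present; test concentration not given here.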 The note with it: S. pombe 972 growth, higher = more signal, called active from +8 up or from −8 down.
Experiment [4] can be described thus: S. cerevisiae growth modulation with rapamycin, primary screen, strain BY4716, OD600, 96 h (AID 1091). Note: test concentration not given here. The note with it: higher = more signal, called active from +8 up or from −8 down.
The target of experiment [5] is Torsin-1A-interacting protein 2 (Homo sapiens) (UniProt Q8NFQ8). Kind of experiment: LULL1 binders on small-molecule microarray, primary screen, cell lysate, human LULL1 lysate, 635/667 nm fluorescence (AID 1092).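 Note: probe is lysate of COS7 cells overexpressing human LULL1; score merges per-feature 667 nm fluorescence with signal-to-noise.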 Particulars: hLULL1 lysate binding, 635 nm fluorescence, higher = more signal.
Experiment [6] can be described thus: E. coli growth modulation, two-sided OD650, primary screen, E. coli filamentation project, strain DRC41, 24 h (AID 1093).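 Note: MC1000 strain lacking acrAB efflux and sulA so SOS filamentation is blocked; test concentration not given here.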 The note with it: OD650, 24 h, higher = more signal, called active from +8 up or from −8 down.
The nature of experiment [7]: small-molecule microarray binders of probe aLefty2, primary screen, biochemical, biotinylated probe, 635/667 nm fluorescence (AID 1094).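 Note: score merges spot fluorescence near 667 nm with spot signal-to-noise ratio.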 The note with it: higher = more signal.
In experiment [8] the test system is Noggin (protein binding on small-molecule microarray). Kind of experiment: Noggin binders on small-molecule microarray, primary screen, biochemical, 635/667 nm fluorescence (AID 1095).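 Note: score merges 667 nm feature fluorescence with signal to noise over triplicate slides.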 Particulars: 635 nm fluorescence, higher = more signal.
The target of experiment [9] is Neurogenic locus notch homolog protein 3 (Homo sapiens) (UniProt Q9UM47). Kind of experiment: NOTCH3 binders on small-molecule microarray, primary screen, biochemical, 635/667 nm fluorescence (AID 1096). The note with it: NOTCH3 binding, 635 nm fluorescence, higher = more signal.
Experiment [10] is described as follows: small-molecule microarray binders of probe aEGFR, primary screen, biochemical, biotinylated probe, 635/667 nm fluorescence (AID 1097).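 Note: probe is a biotinylated anti-EGFR antibody binding compounds printed on slides; score combines fluorescence near 667 nm and signal to noise of each spot.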 The note with it: higher = more signal.

The structures appear in SMILES notation. Calls of active or inactive are those of the source.

Chain of Torsin-1A-interacting protein 2 (Homo sapiens) (Q8NFQ8 whole entry, looked up): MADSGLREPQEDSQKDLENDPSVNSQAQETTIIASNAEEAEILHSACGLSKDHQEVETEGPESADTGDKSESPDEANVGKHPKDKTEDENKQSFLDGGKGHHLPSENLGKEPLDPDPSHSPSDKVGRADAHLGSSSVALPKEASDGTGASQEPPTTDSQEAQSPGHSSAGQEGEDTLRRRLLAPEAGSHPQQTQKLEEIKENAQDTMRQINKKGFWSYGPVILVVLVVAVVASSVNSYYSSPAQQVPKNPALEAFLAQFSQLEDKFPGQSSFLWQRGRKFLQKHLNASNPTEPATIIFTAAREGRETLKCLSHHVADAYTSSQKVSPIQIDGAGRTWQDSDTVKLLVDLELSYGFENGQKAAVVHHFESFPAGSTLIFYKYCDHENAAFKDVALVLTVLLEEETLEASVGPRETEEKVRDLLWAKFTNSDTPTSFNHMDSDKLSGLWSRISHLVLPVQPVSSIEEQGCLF
Chain of Neurogenic locus notch homolog protein 3 (Homo sapiens) (Q9UM47 whole entry, looked up): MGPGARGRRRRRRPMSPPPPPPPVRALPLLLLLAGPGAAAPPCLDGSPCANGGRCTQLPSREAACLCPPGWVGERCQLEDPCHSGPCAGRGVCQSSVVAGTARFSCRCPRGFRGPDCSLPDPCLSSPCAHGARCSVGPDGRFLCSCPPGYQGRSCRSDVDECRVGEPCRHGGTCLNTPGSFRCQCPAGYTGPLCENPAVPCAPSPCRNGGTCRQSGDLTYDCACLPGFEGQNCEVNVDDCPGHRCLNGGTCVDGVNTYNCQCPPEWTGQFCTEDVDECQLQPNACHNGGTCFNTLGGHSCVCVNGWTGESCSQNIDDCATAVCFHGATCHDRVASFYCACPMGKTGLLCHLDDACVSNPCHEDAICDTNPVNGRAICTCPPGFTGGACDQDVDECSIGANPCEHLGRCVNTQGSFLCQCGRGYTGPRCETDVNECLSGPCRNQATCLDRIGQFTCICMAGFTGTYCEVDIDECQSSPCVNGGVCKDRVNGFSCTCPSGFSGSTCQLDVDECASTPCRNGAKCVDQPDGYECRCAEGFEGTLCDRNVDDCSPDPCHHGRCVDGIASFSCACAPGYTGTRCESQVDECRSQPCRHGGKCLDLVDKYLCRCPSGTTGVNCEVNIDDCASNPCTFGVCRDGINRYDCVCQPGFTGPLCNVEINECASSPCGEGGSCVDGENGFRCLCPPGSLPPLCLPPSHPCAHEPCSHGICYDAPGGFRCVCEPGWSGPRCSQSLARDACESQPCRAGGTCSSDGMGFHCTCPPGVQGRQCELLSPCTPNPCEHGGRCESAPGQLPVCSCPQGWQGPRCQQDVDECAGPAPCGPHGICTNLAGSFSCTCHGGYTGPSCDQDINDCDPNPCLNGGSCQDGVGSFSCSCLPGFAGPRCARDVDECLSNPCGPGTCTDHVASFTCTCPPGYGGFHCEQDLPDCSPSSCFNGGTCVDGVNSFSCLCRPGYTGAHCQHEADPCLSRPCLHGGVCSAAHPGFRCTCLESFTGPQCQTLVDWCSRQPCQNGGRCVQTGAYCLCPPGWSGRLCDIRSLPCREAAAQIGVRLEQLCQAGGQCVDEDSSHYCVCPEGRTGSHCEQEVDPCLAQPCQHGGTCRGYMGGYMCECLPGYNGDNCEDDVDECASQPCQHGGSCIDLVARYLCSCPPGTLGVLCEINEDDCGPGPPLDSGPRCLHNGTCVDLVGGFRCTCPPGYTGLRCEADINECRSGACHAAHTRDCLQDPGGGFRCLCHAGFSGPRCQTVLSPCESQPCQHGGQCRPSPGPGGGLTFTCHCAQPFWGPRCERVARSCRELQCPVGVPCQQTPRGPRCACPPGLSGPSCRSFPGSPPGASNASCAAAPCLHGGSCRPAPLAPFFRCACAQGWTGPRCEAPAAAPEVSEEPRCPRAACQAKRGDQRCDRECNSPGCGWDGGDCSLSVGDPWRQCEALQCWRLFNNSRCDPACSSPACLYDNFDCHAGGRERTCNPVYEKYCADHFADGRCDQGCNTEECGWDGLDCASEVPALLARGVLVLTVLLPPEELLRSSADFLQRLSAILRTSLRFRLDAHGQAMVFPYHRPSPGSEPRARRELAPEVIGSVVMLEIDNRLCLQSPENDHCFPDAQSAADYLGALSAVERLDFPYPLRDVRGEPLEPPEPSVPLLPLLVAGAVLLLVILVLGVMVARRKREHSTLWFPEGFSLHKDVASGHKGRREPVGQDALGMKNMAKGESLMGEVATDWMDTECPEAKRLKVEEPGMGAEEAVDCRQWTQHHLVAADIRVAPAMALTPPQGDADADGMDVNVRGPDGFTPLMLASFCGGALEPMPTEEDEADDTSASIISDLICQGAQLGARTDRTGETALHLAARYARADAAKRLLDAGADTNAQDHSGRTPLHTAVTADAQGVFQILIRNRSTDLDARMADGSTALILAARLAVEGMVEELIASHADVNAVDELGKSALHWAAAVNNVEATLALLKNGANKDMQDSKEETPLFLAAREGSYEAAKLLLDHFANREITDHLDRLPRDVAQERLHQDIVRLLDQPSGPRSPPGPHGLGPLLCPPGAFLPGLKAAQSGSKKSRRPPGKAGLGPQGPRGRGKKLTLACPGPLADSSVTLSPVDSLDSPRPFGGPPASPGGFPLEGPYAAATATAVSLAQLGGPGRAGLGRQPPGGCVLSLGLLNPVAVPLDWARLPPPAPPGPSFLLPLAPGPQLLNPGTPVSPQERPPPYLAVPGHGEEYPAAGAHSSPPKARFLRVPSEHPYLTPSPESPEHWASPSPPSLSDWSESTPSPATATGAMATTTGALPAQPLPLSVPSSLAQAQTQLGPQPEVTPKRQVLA

`COCCOC(=O)N1C(=O)[C@@]2(c3cc(C#CCNC(N)=O)ccc31)[C@H](c1ccc(O)cc1)N1[C@H](c3ccccc3)[C@H](c3ccccc3)OC(=O)[C@H]1[C@@H]2C(=O)Nc1nc2ccccc2s1`: the composite z-score is 0.902 in experiment [1]; 1.01 in experiment [5]; 0.218 in [7]; 1.23 in experiment [8]; 1.04 in experiment [9]; 0.13 in [10]. Further, the z-score in [2] was -2.82 (inactive); in experiment [3], -1.55 (inactive); in [4] it was -1.12 (inactive); in experiment [6], 3.57 (inactive).
With `COCC(=C=CC[C@H](O)c1ccc(OCCO)cc1)C[C@H](O)c1cc(Cl)cc(Cl)c1O`, the composite z-score in [1] is 1.55; in experiment [5] it was -1.22; in experiment [7], -0.166; in experiment [8], 1.86; in [9] it was 1.12; in experiment [10], -0.0334. In addition, the z-score in experiment [2] is -24.9 (active); in [3], -20.5 (active); in experiment [4] it was -3.87 (inactive); in experiment [6], 0.813 (inactive).
In the case of `CCC[C@@H]1C=C(C(=O)O)[C@H](c2ccc(C)cc2)N1S(=O)(=O)c1ccc(C)cc1`, the composite z-score in experiment [1] was 0.844; in experiment [5] it was 3.68; in experiment [7], 0.0943; in [8] it was -0.327; in experiment [9], 0.62; in experiment [10], 0.0992. For the same compound, the z-score is -0.545 (inactive) in experiment [2], 0.249 (inactive) in [3], -0.34 (inactive) in experiment [4] and -0.499 (inactive) in [6].
On to `CCOC(=O)C[C@H]1[C@H](OC(=O)c2ccc(-c3ccccc3)cc2)[C@@H](NC(=O)c2ccc(-c3ccccc3)cc2)c2cc(OCCCO)ccc2N1C(=O)Cc1ccc(OC)cc1`, for which the composite z-score in experiment [1] was -0.007; in experiment [5], 0.856; in experiment [7] it was -0.0196; in [8], -0.31; in [9], -0.166; in [10] it was -0.0505. Besides, the z-score is -0.907 (inactive) in [2], 0.321 (inactive) in experiment [3], 0.16 (inactive) in [4] and -0.963 (inactive) in experiment [6].
Turning to `CCOC(=O)C1=CCC(c2ccc(C#N)cc2)N(S(=O)(=O)c2ccc(C)cc2)C1` (stereo not given), the composite z-score in [1] was 1.11; in experiment [5], 2.64; in experiment [7] it was 0.276; in experiment [8] it was -0.184; in experiment [9] it was 1.09; in experiment [10], -0.0297. Also, the z-score was -0.0764 (inactive) in [2], 0.0767 (inactive) in experiment [3], 2.91 (inactive) in experiment [4] and 0.394 (inactive) in experiment [6].
`C=CCOC(=O)[C@@H]1[C@H]2C(=O)O[C@H](c3ccccc3)[C@H](c3ccccc3)N2[C@H](c2ccc(OCCOC(=O)[C@@H]3C[C@@H]4C(=O)N[C@@H](Cc5ccccc5)C(=O)N4[C@@H]3c3cccc(OCCO)c3)cc2)[C@@]12C(=O)Nc1ccc(I)cc12`: the composite z-score in [1] was 1.53; in experiment [5], 1.83; in [7], -0.0286; in experiment [8] it was 1.5; in experiment [9], 0.974; in [10], 0.0042. Further, the z-score in experiment [2] was 1.39 (inactive); in experiment [3], 2.04 (inactive); in [4], 4.55 (inactive); in experiment [6] it was 0.0087 (inactive).
On to `COc1ccc(NN2C(C(O)c3ccc(OC)c(OCc4ccccc4)c3)C=CC3C(=O)N(C4CCCCC4)C(=O)C32)cc1` (stereo not given), for which the composite z-score in experiment [1] was 1.3; in experiment [5], 3.24; in experiment [7], 0.0225; in experiment [8], 0.181; in experiment [9] it was 1.05; in experiment [10], -0.0688. The z-score in experiment [2] was -0.352 (inactive); in experiment [3], 0.225 (inactive); in experiment [4] it was -0.724 (inactive); in experiment [6], 0.644 (inactive).
For the compound `COc1ccc([Si](C)(C)[C@@H]2[C@@H](CC(=O)N(CCO)Cc3ccccc3)O[C@]3(C(=O)N(C)c4ccccc43)[C@H]2C)cc1`, the composite z-score worked out at 1.54 in experiment [1]; 1.81 in experiment [5]; 0.512 in [7]; 1.21 in experiment [8]; 0.963 in experiment [9]; 0.238 in experiment [10]. In addition, the z-score in experiment [2] is -0.943 (inactive); in experiment [3], 0.14 (inactive); in [4], 0.451 (inactive); in experiment [6] it was -0.0145 (inactive).
With `COCCCNC(=O)[C@@]1(c2ccc([N+](=O)[O-])cc2)CC(=O)N(CC23CC4CC(CC(C4)C2)C3)[C@@H]1c1ccc(CO)cc1`, the composite z-score in experiment [1] was 1.54; in experiment [5], 2.28; in experiment [7], 0.0054; in experiment [8] it was 1.54; in [9], 1.08; in experiment [10], 0.0117. Also, the z-score was 0.38 (inactive) in [2], -0.634 (inactive) in [3], -0.101 (inactive) in experiment [4] and 1.45 (inactive) in experiment [6].
Take `O=C(NCc1ccccc1)[C@]1(CCS(=O)(=O)c2ccccc2)N=C(c2ccc(OCCCO)cc2)O[C@@H]1c1ccccc1`: the composite z-score in experiment [1] is 1.57; in experiment [5] it was 1.78; in experiment [7] it was -0.0552; in experiment [8] it was 0.204; in [9], 1.07; in experiment [10], 0.219. The z-score in experiment [2] was 0.63 (inactive); in [3], 0.194 (inactive); in experiment [4], 36.9 (active); in [6] it was 0.887 (inactive).
For `CCOC(=O)[C@H]1C/C=C/C[C@H](C(=O)OCC)C(=O)O[C@H]2[C@@H](OC)O[C@H](CO)[C@@H](OC(=O)Nc3ccc4c(c3)OCO4)[C@@H]2OC1=O`, the composite z-score in experiment [1] is 0.921; in experiment [5] it was 2.35; in [7], -0.0238; in experiment [8] it was -0.259; in [9] it was 0.145; in experiment [10] it was -0.071. Also, the z-score in experiment [2] was 1.12 (inactive); in experiment [3] it was 0.079 (inactive); in experiment [4], 6.03 (inactive); in experiment [6], 1.59 (inactive).
For the compound `COc1ccc(C(O)C2C=CC3C(=O)N(c4ccccc4)C(=O)C3N2Nc2ccc([N+](=O)[O-])cc2)cc1OCc1ccccc1` (stereo not given), the composite z-score was 0.923 in experiment [1]; 2.72 in [5]; 1.25 in experiment [7]; 0.322 in experiment [8]; 1.11 in experiment [9]; 0.852 in experiment [10]. Also, the z-score is -0.225 (inactive) in experiment [2], 1.57 (inactive) in experiment [3], 0.989 (inactive) in experiment [4] and -1.29 (inactive) in [6].
On to `O=C1O[C@H](c2ccccc2)[C@H](c2ccccc2)N2[C@H]1[C@@H](C(=O)O)[C@]1(C(=O)Nc3ccc(C#CC4=CCCCC4)cc31)[C@H]2c1ccc(OCCO)cc1`, for which the composite z-score is 1.54 in [1]; 3.06 in experiment [5]; -0.0104 in experiment [7]; 1.34 in experiment [8]; 1.1 in experiment [9]; -0.0657 in [10]. For the same compound, the z-score is 2.1 (inactive) in [2], 1.14 (inactive) in experiment [3], -0.1 (inactive) in experiment [4] and -0.413 (inactive) in experiment [6].
Regarding `C=C[C@H](C)[C@@H](O)c1ccc(O)c2ccccc12`, the composite z-score is -0.169 in experiment [1]; 0.853 in [5]; -0.254 in [7]; -0.0597 in experiment [8]; -0.0004 in [9]; -0.322 in experiment [10]. The z-score in [2] was -0.968 (inactive); in experiment [3] it was -13.3 (active); in experiment [4] it was 4.25 (inactive); in [6] it was 0.149 (inactive).
